Source: PubChem BioAssay (NCATS)
Inconclusive results are not listed. Active and inactive are the calls of the source. The call rests on the fitted dose curve; in most records, active means well fitted inhibition curve with a large enough effect; inconclusive means small, poorly fitted or top-dose-only effect; inactive means flat fitted curve, though single readings scatter.

How the values were obtained:
Assay in all cases: qHTS profiling for inhibitors of Plasmodium falciparum proliferation (AID 504749); further: nearly all actives have a fitted effect of over 60% in size
Conditions in all cases: P. falciparum in erythrocytes, SYBR Green DNA, 72 h; series mostly up to 28.7 µM
[1] = system: 3D7
Summary of the method: (§1)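 Parasite proliferation within erythrocytes, 72 h exposure. Endpoint: SYBR Green I fluorescence after overnight lysis at room temperature. Controls: 0.29 uM artemisinin, DMSO.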

[2] = system: 7G8
Summary of the method: as §1

[3] = system: CP185
Summary of the method: as §1

[4] = system: CP191
Summary of the method: as §1

[5] = system: CP192
Summary of the method: as §1

[6] = system: CP201
Summary of the method: as §1

[7] = system: CP237
Summary of the method: as §1

[8] = system: CP238
Summary of the method: as §1

[9] = system: CP247
Summary of the method: as §1

[10] = system: CP286
Summary of the method: as §1

[11] = system: CP305
Summary of the method: as §1

[12] = system: CP335
Summary of the method: as §1

[13] = system: DIV30
Summary of the method: as §1

[14] = system: Dd2
Summary of the method: as §1

[15] = system: GB4
Summary of the method: as §1

[16] = system: HB3
Summary of the method: as §1

[17] = system: P94_40
Summary of the method: as §1

[18] = system: PC49
Summary of the method: as §1

[19] = system: TAB109
Summary of the method: as §1

[20] = system: TAB113
Summary of the method: as §1

Measured: Potency

C[C@@H]1O[C@@H](O[C@H]2C[C@@H](O)[C@@]3(CO)[C@H]4[C@H](O)C[C@]5(C)[C@@H](C6=CC(=O)OC6)CC[C@]5(O)[C@H]4CC[C@@]3(O)C2)[C@@H](O)[C@H](O)[C@H]1O
inactive: all assays above
